The full data set covers some 7,900 targets. This sample favours those with a hit. About 0.6% of all pairs of compound and target were hits.
Compound: CC1=C(C(CC(=O)N1)C2=CC=C(C=C2)C(F)(F)F)C(=O)NC3=C(C=C4C(=C3)C=NN4)F
Assay: log2 fold change, soluble protein after heating vs DMSO (PISA); higher = thermal stabilisation; K562 cells, 10 uM, 30 min; active = over 0.2 and 3.5 SD of the protein, either way, in both replicates (recomputed)
In short: (§1)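 Values are thermal stability changes relative to control samples and are taken from duplicates. They are stated as log2 fold changes. Before quantification by TMTpro 16plex LC-MS/MS with equalised channel sums, K562 cells at 2×10^6 cells/mL were treated with 10 μM compound for 30 min, heated in aliquots for 3 min across 48°C-58°C, pooled, extracted in PBS with 0.5% NP-40 at 4°C, and centrifuged at 21,000xg for 90 min to give the soluble supernatant.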

Sequence of UniProt Q9NYL2 (Q9NYL2 whole entry, looked up): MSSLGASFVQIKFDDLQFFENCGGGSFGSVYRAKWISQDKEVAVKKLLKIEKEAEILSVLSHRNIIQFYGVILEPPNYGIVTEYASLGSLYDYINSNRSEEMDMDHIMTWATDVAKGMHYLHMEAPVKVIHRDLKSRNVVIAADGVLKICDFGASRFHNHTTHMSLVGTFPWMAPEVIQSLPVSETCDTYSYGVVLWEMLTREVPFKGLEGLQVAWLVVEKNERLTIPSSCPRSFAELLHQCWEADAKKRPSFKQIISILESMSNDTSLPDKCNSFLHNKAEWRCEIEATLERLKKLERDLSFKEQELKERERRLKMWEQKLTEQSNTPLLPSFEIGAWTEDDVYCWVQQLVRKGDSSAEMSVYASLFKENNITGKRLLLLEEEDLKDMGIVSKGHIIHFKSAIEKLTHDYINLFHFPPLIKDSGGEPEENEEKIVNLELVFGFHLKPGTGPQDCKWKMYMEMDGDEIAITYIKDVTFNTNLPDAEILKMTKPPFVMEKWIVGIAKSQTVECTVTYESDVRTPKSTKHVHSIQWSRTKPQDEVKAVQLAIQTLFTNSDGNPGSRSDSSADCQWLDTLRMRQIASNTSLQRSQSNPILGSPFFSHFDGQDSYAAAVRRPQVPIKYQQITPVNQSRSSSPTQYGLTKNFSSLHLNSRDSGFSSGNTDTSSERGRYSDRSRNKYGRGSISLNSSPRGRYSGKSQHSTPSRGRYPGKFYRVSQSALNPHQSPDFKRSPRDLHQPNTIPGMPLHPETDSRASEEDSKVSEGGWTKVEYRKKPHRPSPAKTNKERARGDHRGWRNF
Sequence of UniProt Q7LBC6 (Q7LBC6 whole entry, looked up): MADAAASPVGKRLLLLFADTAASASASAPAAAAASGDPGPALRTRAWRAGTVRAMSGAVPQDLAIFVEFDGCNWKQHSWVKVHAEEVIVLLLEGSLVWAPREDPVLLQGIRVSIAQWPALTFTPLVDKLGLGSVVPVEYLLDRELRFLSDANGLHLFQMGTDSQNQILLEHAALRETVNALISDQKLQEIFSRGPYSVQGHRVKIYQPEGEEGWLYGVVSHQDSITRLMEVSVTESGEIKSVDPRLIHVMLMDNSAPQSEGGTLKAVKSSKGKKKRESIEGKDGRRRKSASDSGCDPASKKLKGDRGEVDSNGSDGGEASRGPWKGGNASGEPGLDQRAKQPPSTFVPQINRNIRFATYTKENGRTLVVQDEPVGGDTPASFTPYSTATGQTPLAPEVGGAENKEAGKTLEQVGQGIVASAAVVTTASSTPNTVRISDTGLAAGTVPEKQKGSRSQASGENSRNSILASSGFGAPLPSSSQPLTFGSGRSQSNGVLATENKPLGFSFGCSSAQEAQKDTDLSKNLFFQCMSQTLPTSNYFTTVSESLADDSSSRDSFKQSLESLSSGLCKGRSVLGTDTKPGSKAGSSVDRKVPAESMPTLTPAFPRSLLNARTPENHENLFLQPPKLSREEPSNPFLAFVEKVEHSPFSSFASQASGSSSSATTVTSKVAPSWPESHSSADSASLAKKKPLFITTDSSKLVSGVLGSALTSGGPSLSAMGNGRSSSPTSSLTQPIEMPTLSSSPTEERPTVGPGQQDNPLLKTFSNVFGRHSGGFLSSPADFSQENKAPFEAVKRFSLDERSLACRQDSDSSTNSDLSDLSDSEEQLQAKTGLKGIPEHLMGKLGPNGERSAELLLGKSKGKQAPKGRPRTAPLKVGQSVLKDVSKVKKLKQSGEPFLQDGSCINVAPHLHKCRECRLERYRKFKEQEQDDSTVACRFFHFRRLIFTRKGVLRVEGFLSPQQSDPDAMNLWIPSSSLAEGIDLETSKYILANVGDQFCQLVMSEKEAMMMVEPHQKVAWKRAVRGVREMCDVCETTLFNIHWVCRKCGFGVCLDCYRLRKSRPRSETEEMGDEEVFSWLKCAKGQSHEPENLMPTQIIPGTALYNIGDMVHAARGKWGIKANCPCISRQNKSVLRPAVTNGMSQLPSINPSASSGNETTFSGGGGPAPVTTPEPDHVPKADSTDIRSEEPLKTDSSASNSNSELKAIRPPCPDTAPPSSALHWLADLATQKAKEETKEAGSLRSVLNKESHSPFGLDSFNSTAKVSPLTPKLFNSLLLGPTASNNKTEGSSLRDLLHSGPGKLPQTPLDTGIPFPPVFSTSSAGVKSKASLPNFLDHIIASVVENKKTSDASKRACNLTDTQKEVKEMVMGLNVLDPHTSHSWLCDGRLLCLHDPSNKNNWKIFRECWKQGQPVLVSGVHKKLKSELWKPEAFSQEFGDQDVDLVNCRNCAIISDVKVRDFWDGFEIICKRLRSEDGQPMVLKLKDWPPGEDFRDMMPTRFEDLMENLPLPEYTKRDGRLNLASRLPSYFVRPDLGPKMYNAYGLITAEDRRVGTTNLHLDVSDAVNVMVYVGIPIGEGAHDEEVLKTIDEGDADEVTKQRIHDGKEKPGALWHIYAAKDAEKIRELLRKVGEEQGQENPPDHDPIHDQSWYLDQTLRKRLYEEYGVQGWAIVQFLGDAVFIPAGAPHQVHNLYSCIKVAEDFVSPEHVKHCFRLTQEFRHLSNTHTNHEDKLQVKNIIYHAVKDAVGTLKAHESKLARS
Sequence of UniProt Q6P9B6 (Q6P9B6 whole entry, looked up): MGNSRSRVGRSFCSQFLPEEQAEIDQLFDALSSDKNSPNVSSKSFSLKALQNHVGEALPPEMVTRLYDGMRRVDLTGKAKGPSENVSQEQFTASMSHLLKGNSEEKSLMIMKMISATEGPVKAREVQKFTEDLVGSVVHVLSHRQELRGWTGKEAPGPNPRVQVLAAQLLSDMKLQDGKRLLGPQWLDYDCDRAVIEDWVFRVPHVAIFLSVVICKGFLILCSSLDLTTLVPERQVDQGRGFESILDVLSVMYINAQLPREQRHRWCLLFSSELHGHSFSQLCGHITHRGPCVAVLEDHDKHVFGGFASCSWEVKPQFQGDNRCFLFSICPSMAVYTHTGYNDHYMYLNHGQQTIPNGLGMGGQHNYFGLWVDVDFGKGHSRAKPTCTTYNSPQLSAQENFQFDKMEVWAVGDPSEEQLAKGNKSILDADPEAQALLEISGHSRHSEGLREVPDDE
Sequence of UniProt Q9Y383 (Q9Y383 whole entry, looked up): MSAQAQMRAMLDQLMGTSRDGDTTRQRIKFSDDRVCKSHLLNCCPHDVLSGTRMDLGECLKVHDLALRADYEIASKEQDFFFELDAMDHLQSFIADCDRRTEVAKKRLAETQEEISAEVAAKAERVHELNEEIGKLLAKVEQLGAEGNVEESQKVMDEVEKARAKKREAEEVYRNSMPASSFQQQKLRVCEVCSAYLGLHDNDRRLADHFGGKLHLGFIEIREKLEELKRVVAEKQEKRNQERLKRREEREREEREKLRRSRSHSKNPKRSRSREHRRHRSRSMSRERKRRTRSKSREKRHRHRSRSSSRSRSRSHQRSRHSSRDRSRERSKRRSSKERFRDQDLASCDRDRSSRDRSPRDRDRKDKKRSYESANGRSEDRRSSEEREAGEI
Sequence of UniProt Q86V48 (Q86V48 whole entry, looked up): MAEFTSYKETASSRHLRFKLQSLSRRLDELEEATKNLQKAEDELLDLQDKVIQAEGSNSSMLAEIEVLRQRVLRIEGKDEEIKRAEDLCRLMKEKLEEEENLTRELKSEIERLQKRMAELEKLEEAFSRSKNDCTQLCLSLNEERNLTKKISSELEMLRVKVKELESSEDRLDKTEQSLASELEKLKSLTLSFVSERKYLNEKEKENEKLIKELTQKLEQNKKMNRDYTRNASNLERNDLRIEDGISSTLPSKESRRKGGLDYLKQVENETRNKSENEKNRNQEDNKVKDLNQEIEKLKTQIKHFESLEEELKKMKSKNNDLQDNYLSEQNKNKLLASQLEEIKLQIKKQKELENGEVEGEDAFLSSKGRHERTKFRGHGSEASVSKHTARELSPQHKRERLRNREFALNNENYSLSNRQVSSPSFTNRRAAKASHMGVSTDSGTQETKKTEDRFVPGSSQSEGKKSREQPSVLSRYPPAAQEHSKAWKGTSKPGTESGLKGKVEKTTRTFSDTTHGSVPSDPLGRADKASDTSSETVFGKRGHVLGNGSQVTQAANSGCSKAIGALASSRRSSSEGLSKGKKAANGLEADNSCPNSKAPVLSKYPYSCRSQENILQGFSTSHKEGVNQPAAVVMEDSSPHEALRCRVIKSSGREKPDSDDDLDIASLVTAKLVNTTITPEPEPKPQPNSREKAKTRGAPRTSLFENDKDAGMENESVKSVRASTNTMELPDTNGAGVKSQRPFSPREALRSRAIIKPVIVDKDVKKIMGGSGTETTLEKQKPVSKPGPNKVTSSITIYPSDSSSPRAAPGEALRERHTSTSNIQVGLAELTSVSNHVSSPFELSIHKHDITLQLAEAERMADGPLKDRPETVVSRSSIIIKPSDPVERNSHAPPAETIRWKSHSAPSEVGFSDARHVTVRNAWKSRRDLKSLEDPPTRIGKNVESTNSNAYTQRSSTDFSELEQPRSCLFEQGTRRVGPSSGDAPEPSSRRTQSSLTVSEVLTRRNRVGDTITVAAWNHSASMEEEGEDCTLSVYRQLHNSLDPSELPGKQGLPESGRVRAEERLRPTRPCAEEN

| Target | log2 fold change |
| --- | --- |
| MAPK9 (UniProt P45984) | -0.022 (inactive) |
| MGST3 (UniProt O14880) | 0.011 (inactive) |
| INTS7 (UniProt Q9NVH2) | -0.07 (inactive) |
| LARP1 (UniProt Q6PKG0) | 0.021 (inactive) |
| KDM5D isoform 3 (UniProt Q9BY66) | 0.043 (inactive) |
| MAP2K1 (UniProt Q02750) | 0.008 (inactive) |
| MAP3K20 (UniProt Q9NYL2) | 0.073 (inactive) |
| LUC7L3 (UniProt O95232) | -0.013 (inactive) |
| LBR (UniProt Q14739) | -0.036 (inactive) |
| L2HGDH (UniProt Q9H9P8) | -0.018 (inactive) |
| KDM3B (UniProt Q7LBC6) | -0.018 (inactive) |
| LUC7L2 (UniProt Q9Y383) | 0.009 (inactive) |
| MFN2 (UniProt O95140) | -0.022 (inactive) |
| IPO9 (UniProt Q96P70) | -0.025 (inactive) |
| LSR (UniProt Q86X29) | -0.035 (inactive) |
| MAP4 (UniProt P27816) | 0.006 (inactive) |
| LARP7 isoform 3 (UniProt Q4G0J3) | -0.063 (inactive) |
| MFF (UniProt Q9GZY8) | 0.124 (inactive) |
| METTL18 (UniProt O95568) | 0.065 (inactive) |
| ILF3 isoform 7 (UniProt Q12906) | 0.006 (inactive) |

| Target | log2 fold change |
| --- | --- |
| LAMP2 (UniProt P13473) | -0.139 (inactive) |
| LRPPRC (UniProt P42704) | 0.062 (inactive) |
| MAPKAPK3 (UniProt Q16644) | -0.008 (inactive) |
| MDC1 (UniProt Q14676) | 0.001 (inactive) |
| MAPKAPK5 (UniProt Q8IW41) | -0.161 (inactive) |
| KRAS isoform 2 (UniProt P01116) | 0.001 (inactive) |
| LTO1 (UniProt Q8WV07) | 0.04 (inactive) |
| MEAK7 (UniProt Q6P9B6) | -0.004 (inactive) |
| KPNA6 (UniProt O60684) | 0.04 (inactive) |
| LSS (UniProt P48449) | -0.022 (inactive) |
| MARK3 (UniProt P27448) | 0.136 (inactive) |
| KIFBP (UniProt Q96EK5) | -0.034 (inactive) |
| LUZP1 (UniProt Q86V48) | 0.124 (inactive) |
| MARK2 (UniProt E9PC69) | 0.077 (inactive) |
| IRF2BPL (UniProt Q9H1B7) | 0.044 (inactive) |
| MFN1 (UniProt Q8IWA4) | 0.015 (inactive) |
| LUC7L (UniProt Q9NQ29) | 0.083 (inactive) |
| IMMP1L (UniProt Q96LU5) | 0.06 (inactive) |
| IL27RA (UniProt Q6UWB1) | 0.1 (inactive) |

Compound: CC1=C(C2=C(C=C1)C(=O)C3=CC=CC=C3N2CCCN)C
Assay: as above
In short: as §1

| Target | log2 fold change |
| --- | --- |
| MAPK9 (UniProt P45984) | 0 (inactive) |
| MGST3 (UniProt O14880) | -0.014 (inactive) |
| INTS7 (UniProt Q9NVH2) | 0.048 (inactive) |
| LARP1 (UniProt Q6PKG0) | -0.303 (active) |
| KDM5D isoform 3 (UniProt Q9BY66) | -0.103 (inactive) |
| MAP2K1 (UniProt Q02750) | 0.026 (inactive) |
| MAP3K20 (UniProt Q9NYL2) | 0.027 (inactive) |
| LUC7L3 (UniProt O95232) | 0.109 (inactive) |
| LBR (UniProt Q14739) | 0.188 (inactive) |
| L2HGDH (UniProt Q9H9P8) | 0.029 (inactive) |
| KDM3B (UniProt Q7LBC6) | -0.007 (inactive) |
| LUC7L2 (UniProt Q9Y383) | -0.037 (inactive) |
| MFN2 (UniProt O95140) | 0.049 (inactive) |
| IPO9 (UniProt Q96P70) | 0.447 (active) |
| LSR (UniProt Q86X29) | -0.008 (inactive) |
| MAP4 (UniProt P27816) | 0.08 (inactive) |
| LARP7 isoform 3 (UniProt Q4G0J3) | -0.383 (active) |
| MFF (UniProt Q9GZY8) | -0.042 (inactive) |
| METTL18 (UniProt O95568) | 0.072 (inactive) |
| ILF3 isoform 7 (UniProt Q12906) | 0.218 (inactive) |

| Target | log2 fold change |
| --- | --- |
| LAMP2 (UniProt P13473) | 0.066 (inactive) |
| LRPPRC (UniProt P42704) | -0.252 (inactive) |
| MAPKAPK3 (UniProt Q16644) | 0.045 (inactive) |
| MDC1 (UniProt Q14676) | 0.11 (inactive) |
| MAPKAPK5 (UniProt Q8IW41) | 0.002 (inactive) |
| KRAS isoform 2 (UniProt P01116) | 0.072 (inactive) |
| LTO1 (UniProt Q8WV07) | 0.041 (inactive) |
| MEAK7 (UniProt Q6P9B6) | 0.033 (inactive) |
| KPNA6 (UniProt O60684) | -0.15 (inactive) |
| LSS (UniProt P48449) | -0.195 (inactive) |
| MARK3 (UniProt P27448) | 0.026 (inactive) |
| KIFBP (UniProt Q96EK5) | 0.054 (inactive) |
| LUZP1 (UniProt Q86V48) | 0.079 (inactive) |
| MARK2 (UniProt E9PC69) | 0.034 (inactive) |
| IRF2BPL (UniProt Q9H1B7) | 0.093 (inactive) |
| MFN1 (UniProt Q8IWA4) | 0.098 (inactive) |
| LUC7L (UniProt Q9NQ29) | -0.056 (inactive) |
| IMMP1L (UniProt Q96LU5) | 0.199 (inactive) |
| IL27RA (UniProt Q6UWB1) | 0.012 (inactive) |

From the supplement of paper PMC10849652
